This assay relates to Ras. The assay can be described thus: GTPase panel EC50 shift with labeled GTP level, profiling panel, mechanism study, biochemical, four GTPases, bead flow cytometry (AID 743330). To be noted: bead-based flow cytometry, fluorescent GTP binding to GTPases. Background: Flow cytometry measures light scatter and fluorescence of single cells or particles in a stream.

As usually defined, the EC50 is the concentration needed to bring the measured effect to its halfway point.

The source made the active and inactive calls. The rule behind the calls is not given here.

As for `CC1(C)Cc2c(sc(NC(=S)NC(=O)c3ccc(F)cc3)c2C(=O)O)CO1`, the half-maximal effective concentration (EC50) is 31 nM (active).

For `CCC1(C)Cc2c(sc(NC(=S)NC(=O)c3ccccc3)c2C(=O)O)CO1` (configuration not stated), the EC50 is 5 nM (active).

The values are drawn from PubChem BioAssay AID743330 (NMMLSC, 2014).
